Laboratory results published in PubChem BioAssay (NCATS).
Inconclusive results are not listed. A call without a number means that no potency is given here. Active and inactive are the calls of the source. Calls follow the shape of the dose curve; as a rule, active = well fitted inhibition curve with a large enough effect; inconclusive = small, poorly fitted or top-dose-only effect; inactive = flat fitted curve, though single readings scatter. *1 amine or outer side, *2 acyl side, *3 side chain or, on linkers, in order; H or OH if unused. Where a SMILES comes first, the peptide text is derived from it. [ ]: non-standard residue; d: D form. X7 = O=C([C@@H](CC(O)CCl)O[*:1])[*:2]; aIle = CC[C@@H](C)[C@H](N)C(=O)O; NMeV = CN[C@H](C(=O)O)C(C)C; NMeA = CN[C@@H](C)C(=O)O; βAla = NCCC(=O)O

molecular target: Phospholipid hydroperoxide glutathione peroxidase GPX4 (Homo sapiens) (UniProt P36969); experiment: Primary qHTS Assay for Inhibitors of Recombinant Selenoprotein Glutathione Peroxidase 4 (GPX4) (AID 1845192); conditions: recombinant GPX4, GR-coupled NADPH fluorescence, 15 min; series mostly up to 50 µM; also: nearly all actives have a fitted effect of over 65% in size
Sequence (P36969 whole entry, looked up): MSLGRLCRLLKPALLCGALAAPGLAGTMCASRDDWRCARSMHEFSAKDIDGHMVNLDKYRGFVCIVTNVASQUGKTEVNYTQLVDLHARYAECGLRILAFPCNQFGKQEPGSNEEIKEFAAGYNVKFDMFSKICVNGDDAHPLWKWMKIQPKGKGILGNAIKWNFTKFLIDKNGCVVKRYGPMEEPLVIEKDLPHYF
Excerpt: Assay Provider: Elias S.J. Arner MD PhD.
Department of Medical Biochemistry and Biophysics
Karolinska Institutet, Solna, Stockholm, Sweden
Selenoprotein glutathione peroxidases (GPX), like the ubiquitously expressed GPX1 and the ferroptosis modulator GPX4, enact their antioxidant activities by reducing hydroperoxides using glutathione. […] GPX1 and GPX4 inhibitors have thus shown promise as anti-cancer agents. Existing inhibitors are often promiscuous, or modulate GPX activity only indirectly, so novel direct inhibitors identified through screening against GPX1 and GPX4 could be valuable. Here, we developed optimized glutathione reductase (GR)-coupled GPX assays for the biochemical high-throughput screen (HTS) of almost 12,000 compounds with known mechanisms of action. Initial hits were triaged using a GR counter-screen, assessed for isoform specificity using a separate GPX2 assay, and were assessed for general selenocysteine-targeting activity using a thioredoxin reductase (TXNRD1) assay. With this suite of assays, we identified novel GPX1/GPX2- and GPX4-specific inhibitors and can here present a validated pipeline for future discovery research for selenoprotein-targeting agents.
SEQUENCE No. (e.g., 1, 2, 3, etc.); […] (e.g., Cells, Incubation, Reagent, etc.); VALUE; DESCRIPTION.
1; Reagent 1; 3 uL; 333.33 nM GPx4 enzyme or no enzyme control in 1536-well, black, solid Greiner assay plate.
2; Compound; 25 nL; Kalypsis pin tool (Wako USA) equipped with a 1536-well pin head.
3; Incubation; 30 min; room temperature.
4; Reagent 2; 1 uL; 500 nM GR, 5 mM GSH, 2.5 mM NADPH solution
5; Reagent 3; 1 uL; 2.5 mM CHP in 50% EtOH.
6; Detection; Fluorescence; ViewLux microplate reader, excitation 340 nm and emission 450 nm.
7; Incubation; 15 min; room temperature.
8; Detection; Fluorescence; ViewLux microplate reader, excitation 340 nm and emission 450 nm.
NOTES (numbers refer to Sequence numbers above)
1. 3 µL of 333.33 nM GPX4 and 0.016% BSA in assay buffer (50 mM Tris-HCl, 2 mM EDTA (pH 7.5), 150 mM NaCl) was added to columns 3-48 of 1536-well plates using a BioRAPTR Flying Reagent Dispenser (Let's Go Robotics (LGR), Carlsbad, CA). A no-enzyme control (0.01% BSA in TES assay buffer) was added to columns 1-2.
2. 25 nL, library and DMSO controls were added to each well with a pin tool (Kalypsys).
3. The assay plates were incubated for 30 minutes at room temperature.
4. 1 µL of master mix (500 nM glutathione reductase (GR), 5 mM reduced glutathione (GSH), 2.5 mM NADPH in assay buffer) was added.
5. 1 µL of cumene hydroperoxide (CHP) ([2.5 mM] in 50% EtOH) was then added within 5 minutes to initiate the reaction. Final concentrations were: 200 nM GPX4, 1 mM GSH, 0.5 mM CHP, 0.5 mM NADPH, 100 nM GR, 0.01% BSA.
6. Initial fluorescence readout (t=0) at 340/450 nm was measured using a ViewLux multimodal detector (PerkinElmer, Waltham, MA).
8. Endpoint fluorescence readout (t=15) at 340/450 nm was measured 15 min after room temperature incubation.
Potency is read from the fitted curve at half-maximal effect.

Compound | Potency
O=C(NCCCNc1nc(Nc2ccc(N3CCOCC3)cc2)ncc1C1CC1)C1CCC1 | inactive
O=C(NCCN1CCC2(CC1)C(=O)NCN2c1cccc(F)c1)c1ccc(F)c(F)c1 | inactive
CN1CN(c2ccccc2)C2(CCN(CCCC(=O)c3ccc(F)cc3)CC2)C1=O | inactive
N#Cc1ccccc1-c1cc(-c2ccccn2)cn(-c2ccccc2)c1=O | 25.5 µM (active)
CC(=O)OC[C@]12[C@H](OC(C)=O)C(=O)[C@@H]3[C@@H](O)[C@@]14O[C@@]3(C)COC(=O)c1cccnc1[C@@H](C)[C@H](C)C(=O)O[C@@H]([C@H](OC(C)=O)[C@@H]2OC(C)=O)[C@]4(C)O | inactive
C[C@]12CC[C@H](O[C@@H]3O[C@H](CO)[C@@H](O)[C@H](O)[C@H]3O)CC1CC[C@@H]1C2CC[C@]2(C)[C@@H](C3=CC(=O)OC3)CC[C@]12O (stereo not given in full) | inactive
CC[C@H]1C2CC3[C@@H]4N(C)c5ccccc5[C@]45C[C@@H]([C@H]2[C@H]5O)N3[C@@H]1O | inactive
C[C@@H]1CCC/C=C/[C@H]2C[C@@H](O)C[C@@H]2[C@@H](O)/C=C/C(=O)O1 | inactive
C[C@]12CC[C@H](O)CC1=CC[C@@H]1C2CC[C@]2(C)[C@@H](C3=CC(=O)OC3)CC[C@]12O (stereo not given in full) | inactive
C=C1CC[C@H]2[C@@H](/C=C(\C)C(=O)[C@@]3(OC(C)=O)C[C@H](C)[C@H](OC(=O)c4ccccc4)[C@@H]3[C@H]1OC(C)=O)C2(C)C | inactive
CC1=CC2OC3CC(O)[C@](C)([C@@]2(C)C(O)C1=O)[C@]31CO1 (stereo not given in full) | inactive
C/C=C(\C)C(=O)OC1C2C3(C)CCC(OC4CC(OC)C(OC5OC(C)C(O)C(OC)C5O)C(C)O4)CC3CCC23OC32CCC(C(C)=O)C2(C)C1OC(=O)/C(C)=C/C (stereo not given) | inactive
CO[C@H]1[C@H](O)[C@H](O[C@H]2CC[C@]3(C=O)C4CC[C@]5(C)[C@H](C6=CC(=O)OC6)CC[C@]5(O)C4CC[C@@H]3C2)O[C@@H](C)[C@@H]1O (stereo not given in full) | inactive
CC(=O)OC[C@]12C[C@H](OC(C)=O)C(C)=C[C@H]1O[C@@H]1[C@H](O)[C@@H](O)[C@@]2(C)[C@]12CO2 | inactive
CC[C@H]1C2CC3[C@@H]4N(C)c5ccccc5[C@]45C[C@@H]([C@H]2[C@H]5O)N3[C@H]1O | inactive
C[C@H]1CN(CC[C@H](O)C2CCCCC2)CC[C@@]1(C)c1cccc(O)c1 | inactive
C=C1[C@@]23C(=O)O[C@H](C)[C@]24O[C@@]2(C(=C)[C@]5(C=CC(=O)OC5(C)C)CC[C@]32C)[C@H](O)[C@@]1(C)OC4=O | inactive
CN1Cc2c(ccc3c2OCO3)[C@@H]2[C@H]1c1cc3c(cc1C[C@@H]2O)OCO3 | inactive
Cc1[nH]c2ccc(Cl)cc2c1CCN(C)C | inactive
CN1C(=O)[C@]23CC4C(C)(C)[C@@]5(C[C@@]41CN2CC[C@@]3(C)O)C(=O)Nc1c5ccc2c1OC=CC(C)(C)O2 (stereo not given in full) | inactive

Compound | Potency
O=C(N[C@H]1CN2CCC1CC2)c1cc2cccc(Cl)c2s1 | inactive
CC(=O)O[C@H]1C[C@@H](C)O[C@H]2O[C@@H]3CC4CC[C@@H]5C(CC[C@]6(C)[C@@H](C7=CC(=O)OC7)CC[C@]56O)[C@@]4(C=O)C[C@H]3O[C@]21O (stereo not given in full) | inactive
CN(C)[C@@H]1C(=O)C(C(N)=O)=C(O)[C@@]2(O)C(=O)C3=C(O)c4c(O)ccc(Cl)c4[C@@](C)(O)C3C[C@@H]12 (stereo not given in full) | inactive
COc1ccc(CCNCc2ccc(OC)c3ccccc23)cc1 | inactive
CC[C@@]1(O)C(=O)OCc2c1cc1n(c2=O)Cc2cc3c(OC)cccc3nc2-1 | inactive
C[C@@H](CN1CCC(n2c(=O)[nH]c3cc(Br)ccc32)CC1)NC(=O)[C@@H]1C[C@H]1c1ccccc1 | inactive
CC[C@@H](C)[C@@H]1NC(=O)[C@@H]2CCCN2C(=O)[C@@H](CC(O)CCl)OC(=O)CCNC(=O)[C@H](C)N(C)C(=O)[C@H](C(C)C)N(C)C1=O (stereo not given in full) (cyclo([NMeA][βAla][X7]P[aIle][NMeV])) | inactive
COc1ccc2c3c([nH]c2c1)C(C=C(C)C)N1C(=O)C2CCCN2C(=O)C1C3 (stereo not given) | inactive
C=CC(C)(C)C12C=C(O)C(=O)N3/C(=C\c4cnc[nH]4)C(=O)NC31N(OC)c1ccccc12 (stereo not given) | inactive
C[C@@H]1C[C@@H](O)[C@]2(O)O[C@@H]3C[C@@]4(C=O)C(CC[C@@H]5C4CC[C@]4(C)[C@@](O)(C6=CC(=O)OC6)CC[C@]54O)C[C@H]3OC2O1 (stereo not given in full) | inactive
C1=C(c2cnc[nH]2)c2ccsc2CC1 | inactive
C[C@H](CCC(=O)O)C[C@H](C)C[C@H](C)C(=O)/C=C(\O)[C@H](C)C[C@H](C)C/C=C/[C@@H](C)[C@@H](O)[C@@H](C)[C@@H](O)C[C@@H]1CC[C@@](C)([C@H]2CC[C@@](C)([C@@H](C)O)O2)O1 | inactive
CC[C@@H]1C[C@H]2CC[C@H](O2)[C@H](C)C(=O)O[C@@H](C)C[C@@H]2CC[C@@H](O2)[C@@H](C)C(=O)O[C@H](C)C[C@H]2CC[C@H](O2)[C@H](C)C(=O)O[C@@H](C)C[C@@H]2CC[C@@H](O2)[C@@H](C)C(=O)O1 | inactive
CS[C@]1(CO)C(=O)N2[C@H]3C(=CC=C[C@@H]3O)C[C@@]2(SC)C(=O)N1C | inactive
CC(=O)OC[C@]12C[C@H](O)C(C)=C[C@H]1O[C@@H]1[C@H](O)[C@@H](OC(C)=O)[C@@]2(C)[C@]12CO2 | inactive
CC[C@@H](C)[C@H]1C(=O)O[C@H](C(C)C)C(=O)N(C)[C@@H](C(C)C)C(=O)O[C@H](C(C)C)C(=O)N(C)[C@@H](C(C)C)C(=O)O[C@H](C(C)C)C(=O)N1C | inactive
C[C@]12CC[C@H]3[C@@H](CCC4=C/C(=N/OCC(=O)O)CC[C@@]43C)[C@@H]1CC[C@@H]2O | inactive
CC1=CC(=O)[C@@H](O)[C@]2(C)C3[C@@H](O)[C@@H]4OC(=O)[C@@H]([C@H]4C)[C@]3(C)C(=O)[C@H](O)[C@@H]12 (stereo not given in full) | inactive
Cc1ccc2c(c1)[C@]13CCCC[C@@H]1[C@H](C2)N(C)CC3 | inactive
C#CCO[C@H]1CN2CCC1CC2 | inactive
